This note sets out measurements from PubChem BioAssay AID493248 (Broad Institute, 2011).

Hit rate of the full screen: of about 2,300 compounds, about 1,400 (61%) were called active. About 7% were inconclusive and are not listed. No rule for the calls is given here. The set was probably picked from earlier hits. Not all results are given here. Measured potencies and affinities stand elsewhere.

The target of this assay is FAD-linked sulfhydryl oxidase ALR (Homo sapiens) (UniProt P55789). The experiment in a line: ALR-catalysed DTT oxidation blockers – biochemical, H2O2 detection, luminescence, cherry-pick, dose response (AID 493248). Particulars: purified ALR, H2O2 HRP-luminol luminescence; at 10 µM (top of the series).
Sequence of FAD-linked sulfhydryl oxidase ALR (Homo sapiens) (P55789 whole entry, looked up): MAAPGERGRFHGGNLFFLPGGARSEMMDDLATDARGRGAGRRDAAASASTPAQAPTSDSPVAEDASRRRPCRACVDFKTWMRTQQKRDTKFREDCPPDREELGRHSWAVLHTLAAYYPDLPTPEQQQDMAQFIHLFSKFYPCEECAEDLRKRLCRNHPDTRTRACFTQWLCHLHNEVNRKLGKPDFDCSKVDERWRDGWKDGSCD
`Nc1ccc2sc(N)nc2c1`: the activity change, negative = inhibition stood at 299%.

On to `Cc1cc(NC(=O)c2sc(Nc3ccc(F)cc3)nc2N)no1`, for which the activity change, negative = inhibition is -41.5%.

Consider `O=C(c1ccccn1)N1CCCC(N2CCN(c3ccc(F)cc3)CC2)C1` (configuration not stated), for which the activity change, negative = inhibition is -82.4%.

On to `CC(C)N(c1nnc(N)s1)C(C)C`, for which the activity change, negative = inhibition is -37.4%.

Turning to `COc1ccc(C(N)CCc2ccco2)cc1` (configuration not stated), the activity change, negative = inhibition is 0.936%.

Turning to `O=C(Nc1cccs1)Nc1c(F)cc(F)cc1Br`, the activity change, negative = inhibition was -42.8%.

For `Cc1ccc(NC(=O)Nc2cccs2)nc1`, the activity change, negative = inhibition is -2.58%.

Regarding `CC(C)NC(=O)Nc1cccs1`, the activity change, negative = inhibition was -47.1%.

In the case of `Cc1ccc(N2CCN(CCCN3C(=O)C4CCCN4C3=O)CC2)cc1` (configuration not stated), the activity change, negative = inhibition was -22.5%.

Turning to `Oc1ccc(NCc2cccs2)cc1`, the activity change, negative = inhibition stood at 41.7%.

Take `COc1ccc(NC2CCCN(C(=O)c3oc(C)cc3C)C2)cc1OC` (configuration not stated): the activity change, negative = inhibition turned out to be 75.6%.

As to `O=C(C1CCCC1)N1CCCC(Nc2ccc(F)cc2)C1` (configuration not stated), the activity change, negative = inhibition is -72.7%.

Consider `C=CCNC(=O)c1onc(CSc2ccc(C)c(C)c2)c1C(=O)O`, for which the activity change, negative = inhibition was determined as 10.6%.

Turning to `CCCCNC(=O)c1onc(CCl)c1C(=O)OC`, the activity change, negative = inhibition was -46.6%.

On to `Cc1cc2c(N3CCCCC3C)ncnc2s1` (configuration not stated), for which the activity change, negative = inhibition was -5.25%.

Regarding `Cc1ccc(NC(=O)C2CCN(S(=O)(=O)c3cccc4cccnc34)CC2)nc1`, the activity change, negative = inhibition was -47.3%.

With `CC(c1ccc(F)cc1)n1c(-c2cccs2)n[nH]c1=S` (configuration not stated), the activity change, negative = inhibition was -12.6%.

Consider `Cc1n[nH]c(=S)n1-c1ccc(Cl)cc1`, for which the activity change, negative = inhibition is -91.4%.

`Cc1cccc(-n2c(C)n[nH]c2=S)c1C`: the activity change, negative = inhibition is -35.3%.

Consider `CCn1c(-c2cc(Cl)ccc2OC)n[nH]c1=S`, for which the activity change, negative = inhibition was -40.3%.

For the compound `CC(NS(=O)(=O)c1ccccc1)c1n[nH]c(=S)n1-c1ccccc1` (configuration not stated), the activity change, negative = inhibition was -28.7%.

Regarding `Oc1c(Br)cc(Br)c(/C=N/n2c(-c3ccccc3)n[nH]c2=S)c1Br`, the activity change, negative = inhibition is -75.2%.

Regarding `CCn1c(N)[n+](CC(=O)Nc2ccc(SC(F)F)cc2)c2ccccc21`, the activity change, negative = inhibition is 17.1%.

On to `Cc1cc(NCc2ccccn2)nc2ccccc12`, for which the activity change, negative = inhibition was 16.8%.

As to `Cc1nn(CC2CCCCC2)c(N)c1-c1ccccc1`, the activity change, negative = inhibition was -21.2%.

`CN(CC(=O)NCc1ccco1)S(=O)(=O)c1ccc2c(c1)n(C)c(=O)c(=O)n2C`: the activity change, negative = inhibition is -5.75%.

On to `Cc1ccc(S(=O)(=O)NNC(=O)c2ccc(O)cc2)cc1`, for which the activity change, negative = inhibition was -54.2%.

As to `Cc1cc(C)nc(Sc2c(C)nn(-c3ccccc3)c2C)n1`, the activity change, negative = inhibition is -4.01%.

Take `Cc1ccc([N+](=O)[O-])cc1S(=O)(=O)Nc1ccc(O)c(Sc2ncn[nH]2)c1`: the activity change, negative = inhibition was -101%.

As for `Cc1cccc(NC(=O)C2CCN(S(=O)(=O)c3cccc4cccnc34)CC2)c1`, the activity change, negative = inhibition was -19.2%.

On to `COc1ccc(N=C(N(C)C)P(=O)(N(C)C)N(C)C)cc1`, for which the activity change, negative = inhibition was -0.552%.

Consider `CN(C)/N=C/c1ccc(OC(=O)c2cccc([N+](=O)[O-])c2)cc1`, for which the activity change, negative = inhibition was -3.63%.

With `Nc1ccc2c(c1)-c1ccccc1S(=O)(=O)N2`, the activity change, negative = inhibition was -105%.

With `Cn1nc(-c2ccc(Cl)cc2)c2cc(C(=O)NC3CC3)sc21`, the activity change, negative = inhibition is -2.11%.

Consider `CCN1CCN(C(=O)c2cc3c(-c4ccc(Cl)cc4)nn(C)c3s2)CC1`, for which the activity change, negative = inhibition is -4.97%.

For the compound `COc1cccc(-c2nc(CCl)cs2)c1`, the activity change, negative = inhibition came to 22.5%.

For the compound `Fc1ccc2c(c1)/C(=N/Nc1ccccn1)CCS2`, the activity change, negative = inhibition is -12.8%.

On to `COc1ccc(-c2cc(-c3n[nH]c(=S)n3-c3cc(OC)ccc3OC)[nH]n2)cc1`, for which the activity change, negative = inhibition amounted to 46.9%.

Take `O=C(CN1C(=O)S/C(=C\C=C\c2ccccc2)C1=O)Nc1ccc(C(=O)O)cc1`: the activity change, negative = inhibition is -22.9%.

Take `O=c1c2c(nc3n1CCCCC3)sc1c(O)cccc12`: the activity change, negative = inhibition is -92.9%.

Turning to `COc1cc(/C=N/Nc2cc(C)nc(N)n2)ccc1O`, the activity change, negative = inhibition is -108%.

For the compound `COc1ccc2c(/C=N/NS(=O)(=O)c3ccc(C)cc3)c[nH]c2c1`, the activity change, negative = inhibition was -4.96%.

With `COc1ccccc1NS(=O)(=O)c1cc([N+](=O)[O-])ccc1N/N=C/c1c[nH]c2ccccc12`, the activity change, negative = inhibition was 0.734%.

With `COc1ccc(/C=N/Nc2ccc([N+](=O)[O-])cc2)cc1O`, the activity change, negative = inhibition was -70%.

On to `Oc1ccc(/C=N/NC2=NCCCCC2)cc1`, for which the activity change, negative = inhibition was -110%.

With `O=C(CNc1ccccc1)N/N=C/c1c[nH]c2ccccc12`, the activity change, negative = inhibition is -29.1%.

On to `O=[N+]([O-])c1cccc(N/N=C/c2cccc(O)c2O)c1`, for which the activity change, negative = inhibition is -6.94%.

Regarding `COc1ccc(Nc2nc(N)c3ccccc3n2)c(OC)c1`, the activity change, negative = inhibition is -5.05%.

Regarding `Cn1c(CNc2ccc(F)cc2)nc2ccccc21`, the activity change, negative = inhibition is 4.17%.

For the compound `COc1ccc2nc3ccccc3nc2c1N`, the activity change, negative = inhibition stood at 417%.

`CCN1C(=O)c2cccc3c(N)ccc1c23`: the activity change, negative = inhibition is -69.8%.

As to `Cc1ccc(S(=O)(=O)NCC(=O)NCC2CCCCC2)cc1C`, the activity change, negative = inhibition amounted to 18.2%.

Consider `Cn1c(=O)[nH]c(=O)c2c1[nH]c(=S)n2Cc1ccccc1`, for which the activity change, negative = inhibition is -58.1%.

For `O=C(c1cc(-c2ccc(O)cc2)on1)N1CCCCCC1`, the activity change, negative = inhibition is -103%.

Regarding `Cc1cnc(C(=O)Nc2ccc(C(=O)N3CCCCC3)cc2)cn1`, the activity change, negative = inhibition worked out at 0.57%.

Consider `CC(C)(C)C(=O)NC1=NCCS1`, for which the activity change, negative = inhibition was -0.254%.

For `C/C(=N\NC(=O)c1csc2ccccc12)c1ccc(O)cc1`, the activity change, negative = inhibition was -107%.

For the compound `COc1ccc(CNc2ccc(Br)cc2)cc1`, the activity change, negative = inhibition is -0.843%.

For `C/C(=N\Nc1ccccn1)c1ccc(OC(F)F)cc1`, the activity change, negative = inhibition was 30.6%.

In the case of `COc1cc(C(=O)n2nc(C)cc2C)ccc1O`, the activity change, negative = inhibition was 108%.

In the case of `CC(C)(C)NC(=O)C(Cc1ccccc1)NS(=O)(=O)c1ccc2c(c1)CCC(=O)N2` (configuration not stated), the activity change, negative = inhibition is -98.2%.

Take `Cc1ccc(-n2[nH]c(C)c(/C=N/NC(=O)c3ccc(O)cc3O)c2=O)cc1`: the activity change, negative = inhibition was -40.4%.
